From PubChem BioAssay (Tox21) come the findings set out here.

Calls of active or inactive are those of the source. Calls follow the shape of the dose curve; as a rule, active = well fitted curve in the direction sought with a large enough effect in the repeat runs; inconclusive = weak or mixed curves; inactive = flat fitted curve, though single readings scatter.
% is scaled to controls: 0 for no effect and ±100 for the full control effect.

This assay can be described thus: qHTS assay to test for compound auto fluorescence at 535 nm (green) in HEK293 cell free culture (AID 720682). The following applies: cell-free medium, green autofluorescence 485/535 nm, hits give high values; series mostly up to 91.3 µM; activity change: at the top concentration. From the text:
U.S. Tox21 Program National Center for Advancing Translational Sciences [NCATS] NIH Chemical Genomics Center [NCGC] U.S. Environmental Protection Agency [EPA] National Institutes of Environmental Health Sciences [NIEHS] National Toxicology Program [NTP] U.S. Food and Drug Administration [FDA] Tox21 Assay Overview: Compound auto fluorescence often interferes with screening of the compound library against various biological targets and signaling pathways. Some of these compounds may have fluorophoric properties. Such properties may interfere with the assay outputs resulting in false positives and/or negatives. To decrease such complications and ensure the compound activities are relevant in terms of biological response, the Tox21 10K compound library was screened for auto fluorescence. From the fluorophores used as reporter signals in our screening assays, the auto fluorescence equivalencies of compounds against three fluorophores have been evaluated: Triamterene, Fluorescein and Rose Bengal sodium for blue, green and red fluorescence, respectively. The fluorescence intensities were measured using Excitation/Emission wavelengths at 405/460nm, 485/535nm and 540/590nm for blue, green and red labels, respectively. This assay includes the green fluorescence data.
Tox21 Assay Protocol Summary: 5 uL of culture medium (DMEM containing 10% FBS) per well was dispensed into black wall/clear bottom 1536-well plates using a Multidrop Combi Dispenser (ThermoFisher Scientific, Waltham, MA). After 23 nL compound or DMSO vehicle was transferred into assay plate by a pintool work station (Kalypsys, San Diego, CA), fluorescence intensities in the assay plates were measured by an Envision (PerkinElmer, Shelton, CT) plate reader using three labels for measuring blue, green and red fluorescence at […] 460, 535 and 590nm respectively.
For orientation: qHTS replaces the single test concentration by a dilution series.
As for `COc1cc2c(cc1OC)-c1cc3ccc(OC)c(OC)c3c[n+]1CC2`, the “activity change” value is -0.0183% (inactive).
In the case of `C=CN1CCCCCC1=O`, the “activity change” value is 0.0612% (inactive).
As to `CO/N=C(\C(=O)N[C@@H]1C(=O)N2C(C(=O)O)=C(CSc3nc(=O)c(O)nn3C)CS[C@H]12)c1csc(N)n1`, the “activity change” value is -0.0312% [at 46 µM] (inactive).
Under `C[C@@H]1CCC[C@H](C)N1` stands 0.0087% [at 18.6 µM] (inactive); under `O=C(c1ccccc1O)c1ccccc1O`, -0.0113% (inactive).
`Cc1ccc(C(=O)Nc2ccc(S(=O)(=O)O)c3cc(S(=O)(=O)O)cc(S(=O)(=O)O)c23)cc1NC(=O)c1cccc(NC(=O)Nc2cccc(C(=O)Nc3cc(C(=O)Nc4ccc(S(=O)(=O)O)c5cc(S(=O)(=O)O)cc(S(=O)(=O)O)c45)ccc3C)c2)c1`: the “activity change” value is 0.0173% [at 46 µM] (inactive).
On to `CC(=O)N[C@H]1[C@H]([C@H](O)[C@H](O)CO)OC(C(=O)O)=C[C@@H]1N=C(N)N`, for which the “activity change” value is 0.104% [at 46 µM] (inactive).
Under `CCOCC(C)O` (stereo not given) stands -0.024% (inactive).
The figure for `O=C(O)CCSCCC(=O)O` is 0.0272% (inactive).
Under `COC(=O)C1=C(C)NC(C)=C(C(=O)OC(C)C)C1c1cccc2nonc12` (stereo not given) stands 0.0719% [at 18.6 µM] (inactive); under `COc1c(N2CCNC(C)C2)c(F)cc2c(=O)c(C(=O)O)cn(C3CC3)c12` (stereo not given), -0.041% [at 46 µM] (inactive); under `O=CN(CCO)CCO`, -0.0072% (inactive).
With `CN(C)C(=O)Oc1ccc[n+](C)c1`, the “activity change” value is -0.157% [at 46 µM] (inactive).
The figure for `CO[C@@]1(NC(=O)C(C(=O)O)c2ccc(O)cc2)C(=O)N2C(C(=O)O)=C(CSc3nnnn3C)CO[C@@H]21` (stereo not given in full) is 0.0756% [at 18.6 µM] (inactive); for `CN(C)C(=O)Oc1cccc([N+](C)(C)C)c1` it is 0.0005% [at 46 µM] (inactive).
Under `CC1=C(C/C=C(\C)CCC[C@H](C)CCC[C@H](C)CCCC(C)C)C(=O)c2ccccc2C1=O` stands 0.119% [at 46 µM] (inactive); under `O=C1NC(=O)C2CC=CCC12` (stereo not given), -0.0835% (inactive); under `C[C@H]1[C@H](NC(=O)/C(=N/OC(C)(C)C(=O)O)c2csc(N)n2)C(=O)N1S(=O)(=O)O` (stereo in doubt), 0.008% [at 18.6 µM] (inactive).
The figure for `CC(=O)Oc1cccc(C)c1` is 0.0261% [at 46 µM] (inactive).
Regarding `C1CCC2(CCCCO2)OC1`, the “activity change” value was -0.0717% (inactive).
Under `CC12CCC(C(=O)C1=O)C2(C)C` (stereo not given) stands 0.0685% [at 95.7 µM] (inactive).
Under `Cc1ccnc(NS(=O)(=O)c2ccc(N)cc2)n1` stands 0.0378% [at 18.6 µM] (inactive); under `O=S(=O)(O)c1cc(O)c(O)c(S(=O)(=O)O)c1`, -0.0118% (inactive); under `CC[N+](CC)(CC(=O)Nc1c(C)cccc1C)Cc1ccccc1` (tested in a mixture with another compound), -0.0141% (inactive).
On to `CCCCCCCCCCCCCCC(=O)O`, for which the “activity change” value is 0.0235% (inactive).
The figure for `CCCCCCC#CC(=O)OC` is -0.0205% (inactive); for `OCCc1ccccn1` it is -0.224% (inactive).
Take `C[N+](C)(CCOc1ccccc1)Cc1cccs1`: the “activity change” value is -0.0642% [at 46 µM] (inactive).
The figure for `CCN1C=CN(C)C1C` (stereo not given) is -0.0778% (inactive); for `CCOc1ccccc1OCC` it is 0.0053% (inactive); for `CC(C)(C)OC(=O)c1cccc(N)c1` it is -0.031% [at 95.7 µM] (inactive).
Consider `CC1=NS(=O)(=O)c2cc(Cl)ccc2N1`, for which the “activity change” value is -0.0171% [at 46 µM] (inactive).
As for `C[N+]1(CC2COC(c3ccccc3)(c3ccccc3)O2)CCCCC1` (stereo not given), the “activity change” value is 0.0119% [at 46 µM] (inactive).
Under `CCN1CCOCC1` stands -0.0048% (inactive); under `O=C(CO)[C@@H](O)[C@H](O)[C@@H](O)CO`, 0.0241% [at 46 µM] (inactive).
With `Cc1cc(C)c(N=Nc2c(O)c(S(=O)(=O)O)cc3cc(S(=O)(=O)O)ccc23)cc1C`, the activity change is 0.0216% [at 9.17 µM] (inactive).
For the compound `C=CCCCCCCCCC(=O)OCC`, the “activity change” value was 0.0945% (inactive).
Under `CC(=O)c1ccc2ccccc2c1` stands 0.113% (inactive); under `COc1cc(C(=O)NCc2ccc(OCCN(C)C)cc2)cc(OC)c1OC`, -0.0621% [at 18.6 µM] (inactive); under `CC1(C)[C@@H]2CC[C@@]1(C)[C@H](O)C2`, -0.112% (inactive).
